“And” between values parts separate entries of the source, which are not always exact repeats. Equal values may be shown once. Hit rate of the full screen: of about 5,500 compounds, about 2,000 (36%) were called active. Inconclusive results (about 18%) are left out. Rule as the data show it: active = normalized growth mostly below about 0.91 (no sharp cut-off); inconclusive = no clear call, values can overlap the other calls; inactive = mostly above about 0.92. The list shows a part of the results.
Assay: chemical genetic growth profiling, strain panel (AID 1159580);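 also: tested at 20 µM; growth read once vehicle control cultures reached saturation at 30 °C; 1 = growth at the plate median or of vehicle wells; lower values mean less growth of the strain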
Conditions: S. cerevisiae deletion strains, growth OD

Measured: normalized growth

CC(CN(C)C)CN1c2ccccc2CCc2ccccc21 (stereo not given)
inactive: locus YAL013W, strain DEP1, hits give low values 1 | locus YAL026C, strain drs2, hits give low values 0.982 | locus YAL030W, strain snc1, hits give low values 0.977 | locus YAL040C, strain CLN3, hits give low values 1.03 | locus YBL061C, strain skt5, hits give low values 0.984 | locus YBR009C, strain hhf1, hits give low values 0.972 | locus YBR021W, strain FUR4, hits give low values 1.01 | locus YBR023C, strain chs3, hits give low values 0.975 | locus YBR171W, strain sec66, hits give low values 0.963 | locus YBR229C, strain ROT2, hits give low values 1.01 | locus YBR231C, strain swc5, hits give low values 0.976 | locus YBR279W, strain paf1, hits give low values 0.988 | locus YCL011C, strain gbp2, hits give low values 0.973 | locus YCL016C, strain dcc1, hits give low values 0.974 | locus YCL029C, strain bik1, hits give low values 1.02 | locus YCL061C, strain MRC1 (second series), hits give low values 1.01 | locus YCL061C, strain MRC1, hits give low values 0.986 | locus YCL069W, strain vba3, hits give low values 0.969 | locus YCR088W, strain abp1, hits give low values 0.977 | locus YDL005C, strain med2, hits give low values 0.973 | locus YDL035C, strain GPR1, hits give low values 1.01 | locus YDL040C, strain nat1, hits give low values 0.976 | locus YDL074C, strain BRE1, hits give low values 1.02 | locus YDL101C, strain DUN1, hits give low values 1 | locus YDL134C, strain PPH21, hits give low values 1.01 | locus YDL185W, strain tfp1, hits give low values 1.02 | locus YDL192W, strain arf1, hits give low values 1.01 | locus YDR001C, strain nth1, hits give low values 0.977 | locus YDR069C, strain doa4, hits give low values 0.921 | locus YDR101C, strain arx1, hits give low values 1.02 | locus YDR150W, strain NUM1, hits give low values 1.02 and 1.01 | locus YDR159W, strain sac3, hits give low values 0.977 | locus YDR162C, strain NBP2, hits give low values 1.01 | locus YDR195W, strain ref2 0.999 | locus YDR297W, strain sur2, hits give low values 0.975 | locus YDR318W, strain mcm21, hits give low values 1.02 | locus YDR334W, strain swr1, hits give low values 0.946 | locus YDR335W, strain msn5, hits give low values 0.975 | locus YDR363W, strain ESC2, hits give low values 0.993 | locus YDR388W, hits give low values 1.02 | locus YDR392W, strain spt3, hits give low values 0.96 | locus YDR502C, strain sam2, hits give low values 1.03 | locus YEL003W, strain gim4, hits give low values 0.965 | locus YEL037C, strain rad23, hits give low values 0.954 | locus YEL061C, strain CIN8 (second series), hits give low values 0.96 | locus YEL061C, strain CIN8, hits give low values 1.01 | locus YER002W, strain NOP16, hits give low values 1.01 | locus YER015W, strain faa2, hits give low values 0.961 | locus YER016W, strain bim1, hits give low values 0.975 | locus YER110C, hits give low values 1.02 | locus YER111C, strain swi4, hits give low values 0.974 | locus YER155C, strain BEM2 (second series), hits give low values 0.948 | locus YER155C, strain BEM2, hits give low values 1 | locus YER167W, strain BCK2, hits give low values 1.01 | locus YFR010W, strain ubp6, hits give low values 0.954 | locus YGL078C, strain dbp3, hits give low values 1.01 | locus YGL086W, strain mad1, hits give low values 1.01 | locus YGL167C, strain pmr1, hits give low values 0.98 | locus YGL173C, strain kem1, hits give low values 0.972 | locus YGL227W, strain vid30, hits give low values 0.978 | locus YGL240W, strain doc1, hits give low values 0.969 | locus YGL248W, strain PDE1, hits give low values 0.996 | locus YGL253W, strain hxk2, hits give low values 0.977 | locus YGR078C, strain PAC10, hits give low values 1.01 | locus YGR135W, strain pre9, hits give low values 1.02 | locus YGR229C, strain SMI1, hits give low values 0.978 | locus YGR252W, strain gcn5, hits give low values 0.97 | locus YHR027C, strain rpn1, hits give low values 0.966 | locus YHR030C, strain SLT2, hits give low values 1.02 and 0.988 | locus YHR079C, strain IRE1 (second series), hits give low values 1.01 | locus YHR079C, strain IRE1, hits give low values 0.981 | locus YHR094C, strain hxt1, hits give low values 1.01 | locus YHR129C, strain ARP1, hits give low values 1.01 | locus YHR142W, strain chs7, hits give low values 0.971 | locus YHR200W, strain rpn10, hits give low values 1.03 | locus YIL066C, strain RNR3, hits give low values 1 | locus YIL073C, strain SPO22, hits give low values 1.07 | locus YIL125W, strain kgd1, hits give low values 1.01 | locus YIR030C, strain dcg1, hits give low values 1.01 | locus YJL092W, strain hpr5, hits give low values 0.936 | locus YJL095W, strain BCK1 (second series), hits give low values 0.984 | locus YJL095W, strain BCK1, hits give low values 0.984 and 0.986 | locus YJL115W, strain asf1, hits give low values 0.957 | locus YJL129C, strain trk1, hits give low values 0.973 | locus YJL134W, strain LCB3, hits give low values 1 | locus YJL154C, strain vps35, hits give low values 0.978 | locus YJL164C, strain tpk1, hits give low values 0.973 | locus YJL166W, strain qcr8, hits give low values 0.963 | locus YJL168C, strain set2, hits give low values 1.02 | locus YJL187C, strain SWE1 (second series), hits give low values 0.988 | locus YJL187C, strain SWE1, hits give low values 0.965 | locus YJR043C, strain POL32, hits give low values 1
active: locus YAL021C, strain ccr4, hits give low values 0.893 | locus YDR137W, strain rgp1, hits give low values 1.2 [resistant] | locus YHR013C, strain ard1, hits give low values 0.833

Source: PubChem BioAssay AID1159580 (chemical genetic matrix, 2015)
